ELG1 genotoxic = qHTS screen for small molecules that induce genotoxicity in human embryonic kidney (HEK293T) cells expressing luciferase-tagged ELG1 | 330,000 tested, 1.3% active | Potency, µM (series often up to 46 µM), without a hit: top-dose activity change, positive = activation, hits mostly activators | HEK293T ELG1-luciferase reporter, luminescence, 16 h; also: % of control where 0% means no effect; nearly all actives have a fitted effect of over 60% in size
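Reporter readout depends on ELG1 protein level, which increases with genetic stress. After 16 hr compound exposure at 37 °C, luciferase activity was quantified using ONE-Glo.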
p53 reactivator = qHTS assay for re-activators of p53 using a Luc reporter. H1299 p53-A138V BP100-luciferase reporter, luminescence, 24 h. Potency, µM (top dose mostly 92.2 µM), for the others: at the highest dose activity change, positive = activation, hits mostly activators. 320,000 tested, 0.063% active; also: % of control where 0% means no effect; nearly all actives have a fitted effect of over 45% in size
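p53-null H1299 cells stably carrying temperature-sensitive p53-A138V and a BP100-luciferase reporter were pinned with compounds (4-point, 1:5 series) and held 24 hrs at 37 deg C. Luminescence was read 10 min after detection reagent.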
SMN2 splice up = qHTS Assay for Enhancers of SMN2 Splice Variant Expression | HEK293 SMN2-luciferase splicing reporter, luminescence, 30-36 h | Potency, µM (highest dose often 46.1 µM), for inactives: at the highest dose activity change, positive = activation, usual class: activators | 210,000 tested, 2.8% active | AID 1458, 2008; also: % of control where 0% means no effect; nearly all actives have a fitted effect of over 55% in size
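HEK293 cells carry an SMN2 minigene-luciferase reporter in which exon 7 inclusion puts luciferase in frame. Cells were seeded at 2000 cells/well, attached for 10-12 hours, then exposed to compounds for 30-36 hours at 37C before ONE-Glo luminescence.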
FLuc counter = qHTS profiling assay for firefly luciferase inhibitor/activator using purifed enzyme and Km concentrations of substrates (counterscreen for miR-21 project). Luciferin 4-monooxygenase (Photinus pyralis), P08659. purified FLuc, Km substrates, luminescence inhibition. Potency, µM (highest dose often 57.5 µM), inactives show at the highest dose activity change, negative = inhibition, hits mostly inhibitors. 360,000 tested, 6.9% active. AID 588342, 2011;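 also: plate controls were vehicle for no effect and reference inhibitor for full effect; nearly all actives have a fitted effect of over 55% in size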
Target sequence (P08659 whole entry, looked up): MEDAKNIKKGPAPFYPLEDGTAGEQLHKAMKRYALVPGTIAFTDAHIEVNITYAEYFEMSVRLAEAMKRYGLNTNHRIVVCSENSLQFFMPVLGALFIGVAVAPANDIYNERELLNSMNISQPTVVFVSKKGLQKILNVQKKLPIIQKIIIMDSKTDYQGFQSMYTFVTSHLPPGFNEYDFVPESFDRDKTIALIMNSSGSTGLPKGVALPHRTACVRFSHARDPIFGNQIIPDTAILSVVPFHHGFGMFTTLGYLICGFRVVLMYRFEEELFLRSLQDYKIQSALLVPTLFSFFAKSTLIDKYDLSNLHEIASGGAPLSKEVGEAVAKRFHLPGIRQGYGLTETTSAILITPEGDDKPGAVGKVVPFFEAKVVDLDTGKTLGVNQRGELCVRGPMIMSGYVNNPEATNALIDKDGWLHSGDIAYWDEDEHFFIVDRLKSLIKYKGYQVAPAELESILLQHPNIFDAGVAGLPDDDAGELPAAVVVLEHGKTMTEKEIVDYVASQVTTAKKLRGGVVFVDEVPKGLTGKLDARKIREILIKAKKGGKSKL
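Biochemical qHTS of compounds, final roughly 60 µM downward over six points, against 10 nM purified firefly luciferase using Km concentrations of substrates (10 uM D-luciferin, 10 uM ATP) in Tris acetate pH 7.5 buffer; luminescence output.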
NPC1 promoter act = qHTS Assay for NPC1 Promoter Activators; Huh7 NPC1 promoter luciferase reporter, 24 h; Potency, µM (titrated, usually from 9.22 µM), for inactives: top-dose activation, most hits filed as activators; 320,000 tested, 2.4% active; AID 485313, 2010; also: % of control where 0% means no effect; nearly all actives have a fitted effect of over 60% in size
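Luminescence from an NPC1 promoter-driven luciferase reporter in stably transfected Huh7 cells was measured after 24 h compound treatment at 37 °C, followed by 10 min ambient incubation with luciferase detection reagent.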
Rab9 promoter act = qHTS Assay for Rab9 Promoter Activators. 320,000 tested, 2.8% active. Potency, µM (doses to about 9.22 µM), without a hit: at the top dose activation, negative = inhibition, actives largely listed as activators. AID 485297, 2010. Huh7 Rab9 promoter-luciferase reporter, luminescence, 24 h; also: % of control where 0% means no effect; nearly all actives have a fitted effect of over 60% in size
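Rab9 promoter-driven luciferase in stably transfected Huh7 cells; 1500 cells/well rested 2 h, exposed to compound in DMSO for 24 h at 37 °C, 5% CO2. Luminescence read 10 min after adding luciferase reagent at ambient temperature.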
The depositor's hits bear a star; ? = inconclusive; nt = no result shown; [ ] = remark or other dose. Rows were chosen to be rich in hits. Some 7.4% of all compounds tested hit in one or more screens of this group. Calls follow the shape of the dose curve; as a rule, active = well fitted curve in the direction sought with a large enough effect; inconclusive = small, poorly fitted or top-dose-only effect, or another doubt; inactive = no such curve, though single readings can be large; an effect the other way counts as inactive or inconclusive. Potency is read from the fitted curve at half-maximal effect.

SMILES	ELG1 genotoxic	p53 reactivator	SMN2 splice up	FLuc counter	NPC1 promoter act	Rab9 promoter act
COc1cccc(-n2c(C)cc(/C=C3/C(=N)N4C(=NC3=O)SN=C4S(C)(=O)=O)c2C)c1	5%	3%	20%	5.4µM*	1%	1%
COc1ccc(CCc2nnc(CCC(=O)NCCc3ncccc3C)o2)cc1	5%	1%	11%	-16%	0%	-2%
CCc1cccc(C)c1Nc1nn2c(=O)c3ccccc3nc2s1	nt	nt	nt	-1%	nt	nt
CC(C)NC(=O)N1CCC2(CC1)CCN(S(C)(=O)=O)CC2	nt	nt	-11%	nt	nt	nt
Cc1cc(C)cc(-n2ccnc2SCC(=O)Nc2nccs2)c1	-1%	2%	7%	1%	-8%	1%
Cc1ccc(NC(=O)c2cc(-c3cccs3)on2)cc1	11µM*	?	27%	2.4µM*	-2%	-1%
Cc1ccc(N(CC(=O)Nc2ccc(C)c(Cl)c2)S(=O)(=O)c2cccs2)cc1	nt	nt	-14%	3%	nt	nt
Cc1ccc(NC(=O)CCCn2nc(C)c3c(C)n(-c4ccccc4)nc3c2=O)c(Cl)c1	2%	1%	nt	-1%	1%	0%
CCn1c2ccccc2c2nc3cc(C(=O)O)ccc3nc21	?	-9%	-57%	19µM*	13%	30%
Cc1cc(Cl)ccc1OCC(=O)NCc1ccncc1	1%	17%	-31%	-8%	-4%	-4%
COc1ccc(-c2nc3ccccc3o2)cc1NC(=O)c1ccc(OCC(C)C)cc1	nt	nt	-5%	-12%	nt	nt
CCOC(=O)c1sc(NC(=O)c2cccs2)cc1C	2.1µM*	20%	14µM*	1.2µM*	1.4µM*	1.8µM*
CCOC(=O)c1sc(NC(=O)c2sccc2C)cc1C	2.6µM*	?	6.3µM*	1.7µM*	0.63µM*	0.56µM*
O=C(CSc1nnc2ccccn12)N1CCc2ccccc2C1	?	29%	26%	?	?	27%
COc1ccc(C(=O)Nc2nc3ccccc3[nH]2)cc1S(=O)(=O)N1CCCC1	3%	3%	18%	?	3%	-2%
COc1ccc2nc(/N=C(\N)NC(=O)C(C)(C)C)nc(C)c2c1	3%	?	-28%	?	?	?
O=C(/C=C/c1ccccc1Cl)Nc1ccc2c(c1)C(=O)NC2=O	-4%	-3%	-14%	?	-2%	2%
O=C(COC(=O)CCCN=C1NS(=O)(=O)c2ccccc21)NNC(=O)c1ccccc1	7%	2%	nt	3%	-2%	-1%
Cc1cccc(NC(=O)c2ccccc2O)c1C	2%	?	11%	13µM*	?	?
O=c1ccc(N=Nc2ccccc2)ccc1O	?	?	nt	?	12%	14%
O=C(/C=C/c1ccc2c(c1)OCO2)N1CCOCC1	11%	8%	nt	17µM*	19%	26%
Cc1ccc(S(=O)(=O)N(C)C)cc1NC(=O)COC(=O)/C=C/c1ccc2ccccc2n1	-3%	?	nt	8.5µM*	23%	19%
CCc1nn2c(=O)cc(COC(=O)c3ccc(NC(=O)CCc4ccccc4)cc3)nc2s1	nt	nt	nt	0%	nt	nt
COc1cc(OC)c(C(=O)CCCCN2CCC3(CC2)NC(=O)NC3=O)cc1NS(=O)(=O)c1ccc(C(F)(F)F)cc1	nt	nt	-2%	nt	nt	nt
Cc1cc(-c2nnc(CCC(=O)NCc3cccc(C(F)(F)F)c3)o2)no1	9%	-1%	nt	-16%	9%	7%
SMILES	ELG1 genotoxic	p53 reactivator	SMN2 splice up	FLuc counter	NPC1 promoter act	Rab9 promoter act
CCn1c(C)c(C)c2cc(C(=O)NCC(C)c3ccccc3)ccc21 (stereo not given)	nt	nt	nt	-6%	nt	nt
Cc1cc(C(=O)N/N=C/c2cccc([N+](=O)[O-])c2)c(C)n1-c1ccccc1	?	?	10µM*	0.95µM*	?	?
Cc1cccc(OCC(=O)Nc2ccccc2C(=O)OCc2cc(=O)n3ccsc3n2)c1	nt	nt	nt	-14%	nt	nt
Cc1cc(C(=O)CSc2nc3ccccc3o2)c(C)n1C1CC1	18µM*	?	11µM*	13µM*	2.2µM*	2.2µM*
Nc1nnc(-c2ccc(Cl)c(Cl)c2)s1	1%	4%	3%	?	2%	14%
CC[C@H](C)[C@H](N)C1=N[C@H](C(=O)N[C@@H](CC(C)C)C(=O)N[C@@H](CCC(=O)O)C(=O)N[C@@H](C(=O)N[C@H]2CCCCNC(=O)[C@@H](CC(N)=O)NC(=O)[C@@H](CC(=O)O)NC(=O)[C@@H](Cc3cnc[nH]3)NC(=O)[C@@H](Cc3ccccc3)NC(=O)[C@@H]([C@@H](C)CC)NC(=O)[C@@H](CCCN)NC2=O)[C@@H](C)CC)CS1	nt	nt	-8%[20.6 µM]	nt	nt	nt
O=C(COc1ccc(Cl)cc1Cl)NNC(=O)c1cccnc1	15%	5%	nt	5.4µM*	5%	9%
CC(=O)NC(=S)Nc1ccc(NC(=O)COc2ccc(Cl)cc2Cl)cc1	-1%	2%	-13%	-6%	8%	-7%
S=C(NCCc1ccc(Cl)cc1)NC1CCCCC1	-7%	?	nt	19µM*	4µM*	?
COc1cccc(-c2cc(C(=O)NCc3cccs3)no2)c1	23µM*	10%	nt	4.8µM*	3.2µM*	3.2µM*
CN(C)c1cccc(C(=O)NNC(=O)CN2C(=O)C3CC=CCC3C2=O)c1 (stereo not given)	10µM*	45µM*	nt	nt	nt	nt
O=C(O)/C(=C\c1ccc(-c2ccccc2[N+](=O)[O-])o1)c1ccccc1	4%	nt	nt	21µM*	1%	6%
COc1ccc(-c2nnc(SC(C)C(=O)O)o2)cc1 (stereo not given)	nt	nt	-1%	12µM*	nt	nt
COc1cc(OC)cc(C(=O)N2CCC(C(=O)NCCc3ccccc3)CC2)c1	1%	7%	nt	-10%	17%	22%
CCOC(=O)C1=C(CS(=O)(=O)c2ccc(Br)cc2)NC(=O)NC1c1ccccc1 (stereo not given)	nt	nt	-6%	5%	nt	nt
Cn1cc(/C=C2\SC(=S)N(NC(=O)c3ccccc3Cl)C2=O)c2ccccc21	1%	2%	1%	27µM*	-1%	2%
COc1ccc(-c2cc3nc[nH]c(=O)c3s2)cc1	4.1µM*	27%	13µM*	3.8µM*	?	2.8µM*
COc1ccc2nc3sc(C(=O)NCc4cccs4)c(N)c3cc2c1	?	?	3.5µM*	0.76µM*	3.5µM*	4µM*
O=C(Nc1ncc(Cc2ccc(SC(F)F)cc2)s1)c1ccccc1	12%	7%	-1%	13µM*	-3%	5%
CCOC(=O)c1c(C)[nH]c(C(=O)Nc2ccc(NC(C)=O)cc2)c1C	0%	-2%	3%	-19%	0%	0%
Oc1ccc(/C=N/Nc2cccc(Cl)n2)c(O)c1	?	-8%	nt	5.4µM*	?	8%
C=CCn1c(=O)c(C(=O)Nc2ccccc2S(N)(=O)=O)c(O)c2ccccc21	?	6%	nt	?	2.5µM*	3.2µM*
CC1Oc2ccccc2C(=O)N(CC(=O)c2ccc3c(c2)OCCO3)C1=O (stereo not given)	12%	5%	nt	4.8µM*	24%	28%
CCCN(C(=O)/C=C/c1ccc(S(=O)(=O)N(CC)CC)cc1)C1CCS(=O)(=O)C1 (stereo not given)	0%	8%	nt	nt	nt	nt

Screens (PubChem)
